Screens (PubChem BioAssay)
Hits are enriched below; roughly 1.5% of the tested compounds scored in any of these assays.
hiPSC survival – enhancers of human iPSC single-cell survival. hiPSC single-cell survival, ATPlite luminescence; 100% = ROCK inhibitor wells, 0% = DMSO. survival enhancement, % at 20 µM. 0.044% of 360,000 active. AID 602274; in the data active = survival enhancement above about 18%;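 note: cells exposed to compounds for 16 hours before the ATP read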
DAGLB inh – diacylglycerol lipase beta (human) inhibition. Q8NCG7. HEK293T DAGLB membrane lysate, EnzChek fluorogenic substrate. inhibition, % at 5.17 µM. 0.059% of 340,000 active; in the data active = inhibition above about 34%;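 note: 0% = enzyme with vehicle and 100% = wells lacking enzyme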
Target sequence (Q8NCG7 whole entry, looked up): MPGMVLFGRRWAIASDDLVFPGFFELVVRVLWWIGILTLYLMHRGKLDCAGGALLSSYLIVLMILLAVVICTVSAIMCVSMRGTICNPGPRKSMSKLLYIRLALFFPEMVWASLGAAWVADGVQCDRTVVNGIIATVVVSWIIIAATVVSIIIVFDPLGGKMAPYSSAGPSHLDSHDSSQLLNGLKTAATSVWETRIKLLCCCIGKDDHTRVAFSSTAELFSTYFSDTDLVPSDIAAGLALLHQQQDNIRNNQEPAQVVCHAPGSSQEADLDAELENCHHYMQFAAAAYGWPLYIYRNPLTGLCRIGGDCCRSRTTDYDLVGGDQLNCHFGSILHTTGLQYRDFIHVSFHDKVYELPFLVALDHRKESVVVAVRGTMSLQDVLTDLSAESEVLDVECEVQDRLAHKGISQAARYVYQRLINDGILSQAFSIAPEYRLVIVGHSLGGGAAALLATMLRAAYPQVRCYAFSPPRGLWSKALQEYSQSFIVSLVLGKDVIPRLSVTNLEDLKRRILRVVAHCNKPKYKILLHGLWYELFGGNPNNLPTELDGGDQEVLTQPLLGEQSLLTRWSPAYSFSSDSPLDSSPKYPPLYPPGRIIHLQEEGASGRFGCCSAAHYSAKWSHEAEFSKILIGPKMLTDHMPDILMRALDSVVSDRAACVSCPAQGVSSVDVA
TMEM16A act – mouse TMEM16A channel activation, primary screen; Q8BHY3; HEK293 TMEM16A/YFP-H148Q/I152L, iodide quench fluorescence; stronger effect = lower value; B-score at 10 µM; 0.3% of 340,000 active; AID 623877;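 active = fluorescence-ratio B-score plate-corrected deviation score at least 3 library SD below zero, with starting fluorescence score within 5 deviations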;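 note: channel opened by trigger with iodide after compound preincubation; score built on the fluorescence ratio of max minus min over baseline; more negative score means more quench and so TMEM16A activation or potentiation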
ANO1 block – mouse TMEM16A channel inhibition, primary screen; HEK293 TMEM16A/YFP iodide influx fluorescence, ionomycin; normalized B-score (activity score, 25-100; higher = stronger inhibition) at 10 µM; 1.2% of 310,000 active; AID 588511;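 active = ratio plate-corrected score three or more library SD toward inhibition, starting fluorescence score within five deviations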;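 note: score derived from kinetic fluorescence span divided by baseline fluorescence per well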
ABCB6 inh MLPCN – blocks the human ABCB6 transporter; AID 602162; K562-ABCB6 porphyrin accumulation, flow cytometry, 1 h; stronger effect = lower value; Q9NP58; 0.19% of 360,000 active; fluorescence ratio to DMSO, % at 10 µM;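 active = fluorescence ratio to DMSO below 75%, the collection mean minus 3 SD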;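 note: signal is porphyrin accumulated inside mitochondria; 100% equals median channel fluorescence of DMSO control wells; lower ratio means ABCB6 inhibition with less porphyrin fluorescence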
TMEM16A reconf – reconfirmed blocker of mouse TMEM16A calcium-activated chloride channel. shares compounds with ANO1 block. HEK293 TMEM16A/YFP-H148Q, iodide quench fluorescence; ionomycin added to raise cell calcium. inhibition, % at 10 µM. 39% of 2,300 active;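 active = mean duplicate percent inhibition, scaled so buffer wells are 0 and the reference blocker 100, over three buffer SD above buffer mean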
HEK293 Ca mobil – counter-screen for TMEM16A inhibitors: effect on calcium mobilization; shares compounds with ANO1 block; TMEM16A/YFP HEK293, Fluo4 calcium mobilization; calcium response (% of ionomycin), % at 10 µM; 2% of 2,300 active;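 active = duplicate-averaged calcium signal over 20% of the ionomycin maximum, relative to buffer baseline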;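 note: each well's signal is peak minus trough fluorescence divided by its pre-addition baseline; 0% = buffer wells and 100% = ionomycin wells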
Parental YFP cnt – acts in parental YFP-HEK293 cells lacking TMEM16A, counter-screen | shares compounds with ANO1 block | iodide YFP quench, ionomycin | YFP ratio F(max-min)/F0 at 10 µM | 2,300 tested, under 10 active;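 active = yellow fluorescent protein signal ratio exceeding the buffer control mean by over 5 SD of those controls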;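 note: ratio is mean of duplicate wells from kinetic YFP trace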
ClC-1 inh – selectivity of TMEM16A inhibitors: inhibition of rat ClC-1 chloride channel. AID 652236. CHO ClC-1-YFP, iodide influx fluorescence quench; iodide control reads 0, buffer control 100. 2,300 tested, under 10 active. ratio percent, % at 10 µM. shares compounds with ANO1 block;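 active = duplicate-mean ratio percent above the mean of iodide-only control wells, which defines zero, plus 5 of their SD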;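 note: higher percent means stronger block of ClC-1 iodide influx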
* hit, by the source's call; i = inactive; . = no result shown; ! = not active in a repeat.

SMILES	hiPSC survival	DAGLB inh	TMEM16A act	ANO1 block	ABCB6 inh MLPCN	TMEM16A reconf	HEK293 Ca mobil	Parental YFP cnt	ClC-1 inh
Cc1nc(C)c(-c2csc(Nc3cccc(O)c3)n2)s1	-2	2	i	100*	107	38%*	i	-0.81	-8
CCOC(=O)Cn1c(CN(C)Cc2ccccc2)nc2c1c(=O)n(C)c(=O)n2C	-2	0	i	100*	95	i	i	-1.2	-11
Cc1cccc(C)c1OCc1cc(C(=O)NCC2CCCCC2)no1	0	-2	i	i	100	.	.	.	.
COc1ccc(C(=O)NC(=S)Nc2cccc(S(=O)(=O)N3CCOCC3)c2)cc1	0	0	i	25*	88	i	i	-0.96	-8
COC(=O)c1cccc(Nc2ncnc3sccc23)c1	-1	1	i	100*	98	26%*	i	-0.87	-16
COC1CC(=O)C2OC(c3ccccc3)OCC2O1 (stereo unspecified)	4	0	.	.	99	.	.	.	.
COc1cc(OC)c(C(=O)Nc2ncn[nH]2)cc1OC	4	-1	i	100*	91	i	i	-1.3	-3
O=C(Nn1c(O)c(C=C2N=c3ccccc3=N2)sc1=S)c1cccc(Cl)c1	1	7	i	25*	101	i	i	-0.81	-6
COc1cc(C(=O)NCCOc2ccccc2)c(Br)c(OC)c1OC	-1	-2	i	25*	83	i	i	-0.9	-10
Cn1c(=O)n(C)c2cc(S(=O)(=O)Nc3cc(Cl)ccc3O)ccc21	0	0	i	i	106	i	i	-1.2	-9
Nc1ccc(C(=O)Nc2cccc3ncccc23)cc1	2	-3	i	i	96	.	.	.	.
CSc1ccc(C2NC(=O)c3c(sc4c3CCN(C)C4)N2)cc1 (stereo unspecified)	0	-8	i	i	117	i	i	-0.53	-6
CCCCn1c(SCC(=O)c2ccc(O)c(O)c2)nc2ccsc2c1=O	0	21	i	100*	95	49%*	i	-1	-18
COc1ccccc1N(CC(=O)NCCSCc1cccc(C)c1)S(=O)(=O)c1ccccc1	0	-5	i	25*	87	i	i	-0.96	-18
O=C(C1COc2ccccc2O1)N1CCN(Cc2ccc3c(c2)OCO3)CC1 (stereo unspecified)	2	-3	i	25*	98	i	i	-0.95	-6
Cc1ccc(S(=O)(=O)N2CCN(C(=O)CCC(=O)NCc3cccc(C(F)(F)F)c3)CC2)cc1	0	0	i	25*	94	i	i	-1.2	-20
COc1ccc(-c2cn3c(C)c(C(=O)N4CCN(c5ccc(F)cc5)CC4)sc3n2)cc1	2	-3	i	i	96	.	.	.	.
Cc1c(Cl)ccc2sc(N3CCN(C(=O)C4=COCCO4)CC3)nc12	0	-6	i	25*	97	44%*	i	-0.97	-12
COC(=O)c1cc(-c2ccc(S(=O)(=O)N3CCCC3)cc2)c(C(F)(F)F)s1	-1	-8	i	25*	98	i	i	-1.2	-18
O=C(c1ccc(F)cc1)C1CCN(Cc2ccc(F)cc2)CC1	0	-5	i	i	100	.	.	.	.
O=C(CSc1ncnc2c1oc1ccccc12)N1CCCc2ccccc21	-3	-3	i	100*	83	28%*	i	-0.8	-8
CC12CCC(=O)N1C(C(=O)N1CCN(c3ccc([N+](=O)[O-])cc3)CC1)CS2 (stereo unspecified)	-1	1	i	.	102	.	.	.	.
Cc1cccc(C)c1OCc1cc(C(=O)N(Cc2c(C)nn(C)c2C)C2CC2)no1	0	-1	i	25*	91	22%*	i	-1.2	-14
O=C(NC(=S)Nc1ccc(Br)cc1)C1CCC1	0	-6	i	i	99	.	.	.	.
CCOC(=O)c1c(NC(=O)CSc2nnc(Cc3ccccc3)o2)sc(C)c1C	4	-16	i	100*	97	i	i	-1.2	0
SMILES	hiPSC survival	DAGLB inh	TMEM16A act	ANO1 block	ABCB6 inh MLPCN	TMEM16A reconf	HEK293 Ca mobil	Parental YFP cnt	ClC-1 inh
CCOc1ccc2noc3c2c1C(=O)c1ccccc1-3	-2	-156	i	i	299	.	.	.	.
COc1cccc(C(=O)/C(C#N)=N/Nc2cccc(-c3ccnc(C)n3)c2)c1	0	6	i	100*	96	i	i	-1	-6
COc1cccc(OC)c1-c1nn2c(-c3ccccc3Cl)nnc2s1	-2	-1	i	i	98	i	i	-1	-10
CCOC(=O)C1CCN(Cc2ccc(F)cc2F)CC1	0	-2	i	i	104	.	.	.	.
c1ccc(-c2csc(N3CCN(c4ccccn4)CC3)n2)cc1	-2	-14	i	25*	101	i	i	-1.1	-8
CC1=CC(C)(C)N(C(=O)c2ccc(F)cc2)c2cc3c(cc21)OCO3	0	-7	i	100*	100	58%*	i	-1	-13
O=C(Nc1ccc(Cn2cccn2)cc1)c1ccc(COc2cccc(Br)c2)cc1	-2	-3	i	i	91	.	.	.	.
CCc1ccc(N=C2NC(=O)/C(=C/c3cc(OC)c(OC)c(OC)c3)S2)cc1	0	2	i	i	94	.	.	.	.
COc1cccc(CN2C(=O)[C@@H]3Cc4c([nH]c5ccccc45)C(C)(C)N3C2=O)c1	-3	-4	i	25*	107	18%*	i	-1.1	-8
O=C(NC1CCCC1)C(c1ccco1)N(Cc1ccccc1)C(=O)c1csnn1 (stereo unspecified)	-2	0	i	i	94	.	.	.	.
CCCCNC(=O)C1(C)CCCCN1C(=O)c1cc(-c2ccccc2)cs1 (stereo unspecified)	3	.	.	.	104	.	.	.	.
C[C@@H](NCCc1ccc(O)cc1)[C@@H](O)c1ccc(O)cc1	3	1	i	i	89	.	.	.	.
CCN(Cc1cc2ccccc2[nH]c1=O)C(=O)C1CCCCC1	-3	0	i	i	100	.	.	.	.
CC(C)C1Cc2c(sc3[nH]c(=S)n(Cc4ccccc4)c(=O)c23)CO1 (stereo unspecified)	1	5	i	100*	81	i	i	-0.85	-2
